Positions count from the first letter of the chain named.
How the values were obtained:
Assay in all cases: HT-SELEX; high values mean tight binding
Settings in all cases: protein: recombinant; vector His6-GST; dsDNA, one strand shown
SALL4 ZFC4 WT (HT-SELEX) = biological target: T1, SALL4 ZFC4 WT (HT-SELEX) (Mus musculus, UniProt Q8BX22 870-940)
T1 sequence: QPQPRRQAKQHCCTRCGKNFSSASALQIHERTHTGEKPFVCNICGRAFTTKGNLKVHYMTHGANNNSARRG
How it was run: (§1)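 In triplicate selections of up to 6 cycles, purified recombinant mouse SALL4 zinc finger cluster 4 (residues 870–940, 1 µg) was incubated 10 min at room temperature with library DNA (1.5 µg, then 200 ng) in 100 µl of 10 mM Tris–HCl pH 7.5, 50 mM NaCl, poly(dI-dC) and DTT, and complexes were captured on Ni2+ beads, washed and PCR-amplified. Sequencing was done on MiSeq with scanning for 6-mers. The binding signal is each canonical k-mer's read fraction, reported as fold change against the initial random library.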

[1] = biological target: T2, SALL4 ZFC4 R900W (HT-SELEX) (Mus musculus, UniProt Q8BX22 870-940, R900W)
T2 sequence: T1 sequence with R31W
How it was run: as §1

[2] = biological target: T3, SALL4 ZFC4 G921D (HT-SELEX) (Mus musculus, UniProt Q8BX22 870-940, G921D)
T3 sequence: T1 sequence with G52D
How it was run: as §1

| Sequence | binding signal (SALL4 ZFC4 WT (HT-SELEX)) [fold-change vs cycle 0] | binding signal [1] [fold-change vs cycle 0] | binding signal [2] [fold-change vs cycle 0] |
| --- | --- | --- | --- |
| AACGAT | 1.21 ± 0.0566 | 1.27 ± 0.0691 | 1.23 ± 0.0814 |
| TACCTA | 1.35 ± 0.0562 | 1.48 ± 0.0891 | 1.42 ± 0.0965 |
| AAGCTG | 0.608 ± 0.0202 | 0.708 ± 0.0215 | 0.801 ± 0.0274 |
| CTTTCA | 1.3 ± 0.0524 | 1.47 ± 0.103 | 1.35 ± 0.102 |
| ATGAAA | 2.91 ± 0.152 | 1.98 ± 0.0876 | 1.79 ± 0.147 |
| AGAAGC | 0.652 ± 0.0323 | 0.745 ± 0.0224 | 0.845 ± 0.0201 |
| CAGCAA | 0.551 ± 0.0466 | 0.641 ± 0.0279 | 0.737 ± 0.0707 |
| TGTCAA | 1.12 ± 0.0378 | 1.266 ± 0.01 | 1.26 ± 0.0283 |
| GACATA | 1.19 ± 0.0463 | 1.28 ± 0.0199 | 1.25 ± 0.0289 |
| ACTAAC | 1.38 ± 0.0461 | 1.53 ± 0.0676 | 1.43 ± 0.0927 |
| AACATA | 2.08 ± 0.152 | 1.96 ± 0.129 | 1.76 ± 0.196 |
| AGAGAA | 1.42 ± 0.0467 | 1.64 ± 0.0726 | 1.46 ± 0.11 |
| GATACC | 0.884 ± 0.044 | 0.969 ± 0.034 | 1.04 ± 0.0218 |
| ATCTGA | 1.33 ± 0.0639 | 1.39 ± 0.0686 | 1.35 ± 0.119 |
| CATAAG | 1.63 ± 0.0634 | 1.59 ± 0.055 | 1.45 ± 0.0676 |
| AGTTAG | 1.428 ± 0.0117 | 1.56 ± 0.0647 | 1.46 ± 0.0871 |
| AAGGTG | 0.806 ± 0.0296 | 0.944 ± 0.0313 | 0.95 ± 0.0211 |
| AAGCTA | 1.18 ± 0.0764 | 1.3 ± 0.0578 | 1.28 ± 0.0869 |
| AGGGAT | 0.9983 ± 0.00779 | 1.11 ± 0.0341 | 1.07 ± 0.0457 |
| TGCTAA | 1.16 ± 0.0453 | 1.24 ± 0.0475 | 1.21 ± 0.0656 |
| CAACCG | 0.334 ± 0.0164 | 0.389 ± 0.015 | 0.509 ± 0.0746 |
| ATATAT | 5.74 ± 0.718 | 2.51 ± 0.217 | 2.2 ± 0.291 |
| GGTTCA | 0.788 ± 0.0387 | 0.916 ± 0.0428 | 0.966 ± 0.0244 |
| AGAAGA | 1.43 ± 0.0638 | 1.64 ± 0.118 | 1.47 ± 0.162 |
| AACGTT | 1.19 ± 0.0242 | 1.33 ± 0.0216 | 1.24 ± 0.0303 |
| TCATCA | 1.46 ± 0.0322 | 1.56 ± 0.0457 | 1.49 ± 0.0698 |
| CACCAG | 0.43 ± 0.0196 | 0.526 ± 0.014 | 0.606 ± 0.0242 |
| ATTGTA | 2.07 ± 0.0871 | 2.03 ± 0.111 | 1.79 ± 0.162 |
| CGTGAA | 0.669 ± 0.0388 | 0.776 ± 0.0286 | 0.834 ± 0.041 |
| ACACAC | 0.701 ± 0.0589 | 0.815 ± 0.0148 | 0.903 ± 0.0448 |

From PMC9838217, “Structure of SALL4 zinc finger domain reveals link between AT-rich DNA binding and Okihiro syndrome”
